# Experimental data: the supplement of paper PMC8728848
# About 410 targets per protein were measured; listed, in parts, are those with the strongest signals and a random draw of the rest.
# B1: SJCP1084 (Schistosoma japonicum) (protein)
# chain: MRIINLVIISTALLLINLLQTKSQANGEDTKNGTPDDPGLTKSTELKVEVQALLKDKKTNMRVKWNENLLDNTKPEYHNLRDEACELLLQIVRSVVPLSQDDGECKDVTFTKYVVGTKDGAVNVKLTITFKDSVAINQKPMDLKLKLENDFKNLQSESTLKATKPTFTVKVEKRLIPISKPQTTPPTTAKNDASKENVGDIGGEDSTVPTAAPATAASANEEKDEGDKDNKDSQHPNVLTSNVNDRNLIIALVALMILAIGVALTAAVKQR
# Key:
# Experiment in all cases: glycan array binding signal (z-score within array); higher = stronger binding
# Conditions in all cases: glycan notation: IUPAC condensed, linker removed
# [1] = biological target: Gal(b1-4)GlcNAc(b1-3)Gal(b1-4)GlcNAc(b1-3)Gal(b1-4)GlcNAc(b1-3)Gal(b1-4)GlcNAc(b1-3)Gal(b1-4)GlcNAc(b1-2)Man(a1-3)[Gal(b1-4)GlcNAc(b1-3)Gal(b1-4)GlcNAc(b1-3)Gal(b1-4)GlcNAc(b1-3)Gal(b1-4)GlcNAc(b1-3)Gal(b1-4)GlcNAc(b1-2)Man(a1-6)]Man(b1-4)GlcNAc(b1-4)[Fuc(a1-6)]GlcNAc
# In short: (§1)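 Glycan array data were curated from 3228 arrays in the Consortium for Functional Glycomics database and kept only where the protein sequence was available. Glycan names were converted to IUPAC-condensed notation, and columns mapping to the same glycan were averaged. The binding signal is a within-array Z-score, averaged across arrays of the same protein sequence at different concentrations or buffers and across linkers. Negative Z-scores can be read as non-binding.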
# [2] = biological target: Gal(b1-4)GlcNAc(b1-3)Gal(b1-4)GlcNAc(b1-3)Gal(b1-4)GlcNAc(b1-3)Gal(b1-4)GlcNAc(b1-3)Gal(b1-4)GlcNAc(b1-2)[Gal(b1-4)GlcNAc(b1-3)Gal(b1-4)GlcNAc(b1-3)Gal(b1-4)GlcNAc(b1-3)Gal(b1-4)GlcNAc(b1-3)Gal(b1-4)GlcNAc(b1-6)]Man(a1-6)[Gal(b1-4)GlcNAc(b1-3)Gal(b1-4)GlcNAc(b1-3)Gal(b1-4)GlcNAc(b1-3)Gal(b1-4)GlcNAc(b1-3)Gal(b1-4)GlcNAc(b1-2)Man(a1-3)]Man(b1-4)GlcNAc(b1-4)[Fuc(a1-6)]GlcNAc
# In short: as §1
# [3] = biological target: Gal(b1-4)GlcNAc(b1-3)Gal(b1-4)GlcNAc(b1-3)[Gal(b1-4)GlcNAc(b1-3)Gal(b1-4)GlcNAc(b1-6)]GalNAc
# In short: as §1
# Gal3S(b1-4)GlcNAc = biological target: Gal3S(b1-4)GlcNAc
# In short: as §1
# [4] = biological target: GalNAc(b1-3)Gal(a1-4)Gal(b1-4)GlcNAc
# In short: as §1
# [5] = biological target: GlcNAc(a1-4)Gal(b1-4)GlcNAc(b1-3)Gal(b1-4)[Fuc(a1-3)]GlcNAc(b1-3)Gal(b1-4)[Fuc(a1-3)]GlcNAc
# In short: as §1
# [6] = biological target: GlcNAc(b1-3)Gal(b1-4)GlcNAc(b1-3)Gal(b1-4)GlcNAc(b1-2)Man(a1-3)[GlcNAc(b1-3)Gal(b1-4)GlcNAc(b1-3)Gal(b1-4)GlcNAc(b1-2)Man(a1-6)]Man(b1-4)GlcNAc(b1-4)GlcNAc
# In short: as §1
# [7] = biological target: GlcNAc(b1-3)Gal(b1-4)GlcNAc(b1-3)Gal(b1-4)GlcNAc(b1-3)Gal(b1-4)GlcNAc(b1-2)Man(a1-3)[GlcNAc(b1-3)Gal(b1-4)GlcNAc(b1-3)Gal(b1-4)GlcNAc(b1-3)Gal(b1-4)GlcNAc(b1-2)Man(a1-6)]Man(b1-4)GlcNAc(b1-4)[Fuc(a1-6)]GlcNAc
# In short: as §1
# [8] = biological target: GlcNAc(b1-3)Gal(b1-4)GlcNAc(b1-3)Gal(b1-4)GlcNAc(b1-3)Gal(b1-4)GlcNAc(b1-3)Gal(b1-4)GlcNAc(b1-2)Man(a1-3)[GlcNAc(b1-3)Gal(b1-4)GlcNAc(b1-3)Gal(b1-4)GlcNAc(b1-3)Gal(b1-4)GlcNAc(b1-3)Gal(b1-4)GlcNAc(b1-2)Man(a1-6)]Man(b1-4)GlcNAc(b1-4)[Fuc(a1-6)]GlcNAc
# In short: as §1
# [9] = biological target: GlcNAc(b1-3)Gal(b1-4)GlcNAc(b1-3)Gal(b1-4)GlcNAc(b1-3)Gal(b1-4)GlcNAc(b1-3)Gal(b1-4)GlcNAc(b1-2)[GlcNAc(b1-3)Gal(b1-4)GlcNAc(b1-3)Gal(b1-4)GlcNAc(b1-3)Gal(b1-4)GlcNAc(b1-3)Gal(b1-4)GlcNAc(b1-6)]Man(a1-6)[GlcNAc(b1-3)Gal(b1-4)GlcNAc(b1-3)Gal(b1-4)GlcNAc(b1-3)Gal(b1-4)GlcNAc(b1-3)Gal(b1-4)GlcNAc(b1-2)Man(a1-3)]Man(b1-4)GlcNAc(b1-4)[Fuc(a1-6)]GlcNAc
# In short: as §1
# GlcNAc(b1-3)Man = biological target: GlcNAc(b1-3)Man
# In short: as §1
# [10] = biological target: Neu5Ac(a2-3)Gal(b1-3)GalNAc
# In short: as §1
# [11] = biological target: Neu5Ac(a2-3)Gal(b1-3)GalNAc(b1-4)[Neu5Ac(a2-3)]Gal(b1-4)Glc
# In short: as §1
# [12] = biological target: Neu5Ac(a2-3)Gal(b1-3)GlcNAc(b1-2)Man(a1-3)[GlcNAc(b1-4)][Neu5Ac(a2-3)Gal(b1-3)GlcNAc(b1-2)Man(a1-6)]Man(b1-4)GlcNAc(b1-4)GlcNAc
# In short: as §1
# [13] = biological target: Neu5Ac(a2-3)Gal(b1-3)[Neu5Ac(a2-6)]GalNAc
# In short: as §1
# [14] = biological target: Neu5Ac(a2-3)Gal(b1-4)GlcNAc(b1-2)Man(a1-3)[Neu5Ac(a2-3)Gal(b1-4)GlcNAc(b1-2)Man(a1-6)]Man(b1-4)GlcNAc(b1-4)GlcNAc
# In short: as §1
# [15] = biological target: Neu5Ac(a2-3)Gal(b1-4)GlcNAc(b1-3)Gal(b1-3)GlcNAc
# In short: as §1
# [16] = biological target: Neu5Ac(a2-3)Gal(b1-4)GlcNAc(b1-3)Gal(b1-4)GlcNAc(b1-2)Man(a1-3)[Neu5Ac(a2-3)Gal(b1-4)GlcNAc(b1-3)Gal(b1-4)GlcNAc(b1-2)Man(a1-6)]Man(b1-4)GlcNAc(b1-4)GlcNAc
# In short: as §1
# [17] = biological target: Neu5Ac(a2-3)Gal(b1-4)GlcNAc(b1-3)Gal(b1-4)[Fuc(a1-3)]GlcNAc
# In short: as §1
# [18] = biological target: Neu5Ac(a2-3)Gal(b1-4)[Fuc(a1-3)]GlcNAc(b1-3)Gal(b1-4)[Fuc(a1-3)]GlcNAc(b1-3)Gal(b1-4)[Fuc(a1-3)]GlcNAc
# In short: as §1
# [19] = biological target: Neu5Ac(a2-3)[GalNAc(b1-4)]Gal(b1-4)Glc
# In short: as §1
# [20] = biological target: Neu5Ac(a2-6)Gal(b1-3)GlcNAc(b1-3)[Gal(b1-4)GlcNAc(b1-6)]Gal(b1-4)Glc
# In short: as §1
# [21] = biological target: Neu5Ac(a2-8)Neu5Gc(a2-3)Gal(b1-4)GlcNAc
# In short: as §1
binder,measurement,setting,value
B1,glycan array binding signal (z-score),[1],4.28
same,glycan array binding signal (z-score),[2],4.79
same,glycan array binding signal (z-score),[3],1.47
same,glycan array binding signal (z-score),Gal3S(b1-4)GlcNAc,-0.79
same,glycan array binding signal (z-score),[4],0.632
same,glycan array binding signal (z-score),[5],2.09
same,glycan array binding signal (z-score),[6],1.03
same,glycan array binding signal (z-score),[7],1.66
same,glycan array binding signal (z-score),[8],-0.466
same,glycan array binding signal (z-score),[9],2.68
same,glycan array binding signal (z-score),GlcNAc(b1-3)Man,0.248
same,glycan array binding signal (z-score),[10],-0.71
same,glycan array binding signal (z-score),[11],-0.565
same,glycan array binding signal (z-score),[12],-0.628
same,glycan array binding signal (z-score),[13],-0.036
same,glycan array binding signal (z-score),[14],0.105
same,glycan array binding signal (z-score),[15],-0.757
same,glycan array binding signal (z-score),[16],-0.701
same,glycan array binding signal (z-score),[17],-0.263
same,glycan array binding signal (z-score),[18],0.379
same,glycan array binding signal (z-score),[19],-0.474
same,glycan array binding signal (z-score),[20],-0.092
same,glycan array binding signal (z-score),[21],-0.605
